Cytotoxicity call data for 16 compounds are collected here from the antibiotic and cytotoxicity screens of Wong et al. (2023).

The structures appear in SMILES notation. In all, about 39,000 compounds went through this assay and about 3,300 (8.5%) were called active. This excerpt belongs to a sample that is enriched for actives.

This assay has as its system HepG2. Nature of the assay: cytotoxicity call (relative viability < 0.9). The settings on record: 10 µM.
In the case of `C[C@@H]1CN([C@@H](C)CO)C(=O)c2cc(C#C[C@@H](C)O)cnc2O[C@H]1CN(C)C(=O)CN1CCOCC1`, the cytotoxicity call is “inactive”.

As to `C[C@H](CO)N1C[C@H](C)[C@H](CN(C)C(=O)Nc2ccc3c(c2)OCO3)Oc2cc(C#Cc3cccnc3)ccc2S1(=O)=O`, the cytotoxicity call was “inactive”. Consider `O=C(C[C@H]1CC[C@@H]2[C@H](COC[C@H](O)CN2C(=O)c2cccnc2)O1)NCC1CC1`, for which the cytotoxicity call is “inactive”. As for `CCCNCC(O)COc1ccccc1C(=O)CCc1ccccc1.Cl` (configuration not stated), the cytotoxicity call was “active”.

On to `O=C(Nc1ccc2c(c1)[C@@H]1C[C@H](CC(=O)N3CCc4ccccc4C3)O[C@H](CO)[C@@H]1O2)C1CCOCC1`, for which the cytotoxicity call was “inactive”. Then `C[C@H]1CN([C@@H](C)CO)C(=O)c2cc(NC(=O)Nc3ccc(C(F)(F)F)cc3)ccc2O[C@@H]1CN(C)C(=O)Nc1ccc2c(c1)OCO2`, with “active”; and `O=C(O)CCn1ccnc1`, with “inactive”; and `COCc1cn(CC[C@H]2CC[C@@H](NC(=O)CCN3CCCCC3)[C@@H](CO)O2)nn1`, with “inactive”.

Regarding `CC(C)C#Cc1ccc2c(c1)O[C@@H](CN(C)C(=O)Cc1ccccn1)[C@@H](C)CN([C@@H](C)CO)S2(=O)=O`, the cytotoxicity call is “inactive”. As to `Cc1noc(C)c1NC(=O)N(C)C[C@@H]1Oc2cc(C#CCN(C)C)ccc2S(=O)(=O)N([C@@H](C)CO)C[C@H]1C`, the cytotoxicity call was “inactive”.

Take `Cc1ccc(NC(=O)c2cc(=O)[nH]c(=O)[nH]2)cc1`: the cytotoxicity call is “inactive”. Turning to `COc1ccc(S(=O)(=O)N(C)C[C@H]2Oc3c(NC(=O)Nc4cccc5ccccc45)cccc3C(=O)N([C@@H](C)CO)C[C@H]2C)cc1`, the cytotoxicity call was “inactive”. Take `COc1ccc(S(=O)(=O)Nc2ccc3c(c2)C(=O)N([C@H](C)CO)C[C@@H](C)[C@@H](CN(C)S(=O)(=O)c2ccc(Cl)cc2)OCCCC[C@H](C)O3)cc1`: the cytotoxicity call was “inactive”. Regarding `C[C@@H]1CN([C@@H](C)CO)C(=O)c2cc(NC(=O)Nc3cccc4ccccc34)ccc2O[C@@H]1CN(C)Cc1ccc(C(F)(F)F)cc1`, the cytotoxicity call is “active”.

For the compound `CO[C@H]1CN(C)C(=O)c2ccc(NS(C)(=O)=O)cc2OC[C@@H](C)N(C(=O)C2CCOCC2)C[C@@H]1C`, the cytotoxicity call was “inactive”. Regarding `Cc1noc(C)c1NC(=O)Nc1ccc2c(c1)C(=O)N([C@@H](C)CO)C[C@@H](C)[C@H](CN(C)Cc1ccc(Cl)c(Cl)c1)O2`, the cytotoxicity call is “inactive”.
